Bioassay records: PubChem, National Center for Advancing Translational Sciences (NCATS)
ELG1 genotoxic: qHTS screen for small molecules that induce genotoxicity in human embryonic kidney (HEK293T) cells expressing luciferase-tagged ELG1; HEK293T ELG1-luciferase reporter, luminescence, 16 h; Potency, µM (series often up to 46 µM), for inactives: at the highest dose activity change, positive = activation, usual class: activators; actives 1.3% (n = 330,000); AID 504466, 2011; note: % of control where 0% means no effect; nearly all actives have a fitted effect of over 60% in size
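Reporter readout depends on ELG1 protein level, which increases with genetic stress. After 16 hr compound exposure at 37 °C, luciferase activity was quantified using ONE-Glo.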
KinaseGlo FLuc: Counterscreen for Luciferase (Kinase-Glo TM) Inhibition; Luciferin 4-monooxygenase (Photuris pensylvanica), Q27757; Kinase-Glo luciferase, ATP luminescence, 8 min; Potency, µM (titrated, usually from 38.3 µM), without a hit: at the top dose activity change, negative = inhibition, actives largely listed as inhibitors; actives 0.28% (n = 200,000); AID 1379, 2008; note: % is set by controls: 0 for no effect and ±100 for the full control effect; nearly all actives have a fitted effect of over 60% in size
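Inhibition of Kinase-Glo luciferase light generation was assessed at 10 uM ATP in pH 7.2 imidazole buffer, with luminescence measured after eight minutes at ambient temperature.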
NPC1 prom act: qHTS Assay for NPC1 Promoter Activators. Huh7 NPC1 promoter luciferase reporter, 24 h. Potency, µM (titrated, usually from 9.22 µM), for the others: at the top dose activation, actives largely listed as activators. actives 2.4% (n = 320,000); note: % of control where 0% means no effect; nearly all actives have a fitted effect of over 60% in size
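Luminescence read-out of NPC1 promoter-driven luciferase in stably transfected Huh7 cells; compounds delivered in DMSO and left 24 h at 37C, 5% CO2, qHTS titration format.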
Rab9 promoter act: qHTS Assay for Rab9 Promoter Activators | Huh7 Rab9 promoter-luciferase reporter, luminescence, 24 h | Potency, µM (top dose mostly 9.22 µM), without a hit: at the top dose activation, negative = inhibition, most hits filed as activators | actives 2.8% (n = 320,000); note: % of control where 0% means no effect; nearly all actives have a fitted effect of over 60% in size
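Stable Rab9-luc Huh7, 1500 cells/well, 2 h settle; cmpd in DMSO, 24 h, 37 °C/5% CO2; luciferase reagent 10 min RT; luminescence.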
FLuc counter: qHTS profiling assay for firefly luciferase inhibitor/activator using purifed enzyme and Km concentrations of substrates (counterscreen for miR-21 project) | actives 6.9% (n = 360,000) | AID 588342, 2011 | Potency, µM (top dose mostly 57.5 µM), inactives show at the highest dose activity change, negative = inhibition, actives largely listed as inhibitors | purified FLuc, Km substrates, luminescence inhibition | Luciferin 4-monooxygenase (Photinus pyralis), P08659;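 note: plate controls were vehicle for no effect and reference inhibitor for full effect; nearly all actives have a fitted effect of over 55% in size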
Target sequence (P08659 whole entry, looked up): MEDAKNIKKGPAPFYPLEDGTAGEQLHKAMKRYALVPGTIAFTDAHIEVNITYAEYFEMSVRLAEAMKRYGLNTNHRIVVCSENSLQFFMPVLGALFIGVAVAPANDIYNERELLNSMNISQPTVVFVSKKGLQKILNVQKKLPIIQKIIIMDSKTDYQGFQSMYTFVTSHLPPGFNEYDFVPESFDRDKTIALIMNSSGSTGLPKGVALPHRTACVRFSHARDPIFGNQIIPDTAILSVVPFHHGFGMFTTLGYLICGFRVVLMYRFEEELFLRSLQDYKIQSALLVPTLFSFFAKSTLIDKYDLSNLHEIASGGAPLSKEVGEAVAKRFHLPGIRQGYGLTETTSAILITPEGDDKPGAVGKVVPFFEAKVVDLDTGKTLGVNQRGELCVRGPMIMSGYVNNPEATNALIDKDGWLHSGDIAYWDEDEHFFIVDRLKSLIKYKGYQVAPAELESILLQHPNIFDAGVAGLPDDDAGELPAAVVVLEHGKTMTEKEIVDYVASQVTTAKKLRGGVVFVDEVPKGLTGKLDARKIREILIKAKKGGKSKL
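Biochemical qHTS of compounds, final roughly 60 µM downward over six points, against 10 nM purified firefly luciferase using Km concentrations of substrates (10 uM D-luciferin, 10 uM ATP) in Tris acetate pH 7.5 buffer; luminescence output.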
SMN2 splice up: qHTS Assay for Enhancers of SMN2 Splice Variant Expression; actives 2.8% (n = 210,000); HEK293 SMN2-luciferase splicing reporter, luminescence, 30-36 h; Potency, µM (series often up to 46.1 µM), for inactives: top-dose activity change, positive = activation, hits mostly activators; note: % of control where 0% means no effect; nearly all actives have a fitted effect of over 55% in size
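HEK293 cells carry an SMN2 […]–luciferase reporter in which exon 7 inclusion puts luciferase in frame. Cells were plated 10-12 h before compound addition, then incubated 30-36 h at 37C. ONE-Glo luminescence was read; sodium butyrate at 4.5 mM final served as control.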
* hit, by the source's call; [ ] = remark or other dose. In the library only some 7.5% were active in any assay of this set; here they are far more common. Calls come from the whole dose curve; as a rule, active = well fitted curve in the direction sought with a large enough effect; inconclusive = small, poorly fitted or top-dose-only effect, or another doubt; inactive = no such curve, though single readings can be large; an effect the other way counts as inactive or inconclusive. Potency is the fitted concentration of half-maximal effect.

What do the screens show for `CC(=O)Nc1ccc(/C=C/c2noc(-c3ccccc3O)n2)cc1`?
ELG1 genotoxic: 14%; NPC1 prom act: inconclusive; Rab9 promoter act: inconclusive; FLuc counter: inconclusive; SMN2 splice up: -8%

How did N#Cc1ccc(-c2csc(N3CCC(C(N)=O)CC3)n2)cc1 do in these assays?
FLuc counter: -10%

How did Brc1ccc(-c2nnc(Cc3ccccc3)o2)cc1 do in these assays?
ELG1 genotoxic: 21µM*; NPC1 prom act: 3.5µM*; Rab9 promoter act: inconclusive; FLuc counter: 11µM*

Results for O=C(c1ccc2c(c1)N(Cc1ccc(Cl)cc1)C(=O)c1ccccc1S2(=O)=O)N1CCCC1 ?
FLuc counter: -5%; SMN2 splice up: -9%

How did Cc1ccc2[nH]c3c(c2c1)CC/C(=C/c1ccccc1)C3=O do in these assays?
ELG1 genotoxic: inconclusive; KinaseGlo FLuc: -4%; NPC1 prom act: 28%; Rab9 promoter act: inconclusive; FLuc counter: 4.8µM*; SMN2 splice up: inconclusive

Results for CNc1nc(-c2c[nH]c3ccccc23)cs1 ?
ELG1 genotoxic: 8%; KinaseGlo FLuc: -2%; NPC1 prom act: 10%; Rab9 promoter act: 13%; FLuc counter: inconclusive; SMN2 splice up: 12%

How did COc1ccc2cc1Oc1ccc(cc1)C[C@@H]1c3c(cc(OC)c4c3Oc3cc5c(cc3O4)CCN[C@H]5C2)CCN1C do in these assays?
KinaseGlo FLuc: -1%[7.66 µM]; SMN2 splice up: -6%[9.22 µM]

Results for COCCn1c(C)cc(O)c(C(c2ccccc2Cl)N2CCCCC2)c1=O (configuration not stated) ?
FLuc counter: 4%

What do the screens show for `COCCCn1c(SCc2ccccc2F)nc2c(sc3ccccc32)c1=O`?
FLuc counter: 4%

What do the screens show for `Cc1ccn2cc(-c3ccc(C)c(NS(=O)(=O)c4ccc(Cl)cc4)c3)nc2c1`?
FLuc counter: 11µM*; SMN2 splice up: -31%

What do the screens show for `CCC(C)(C(=O)NC1CCCCC1)N(Cc1cccs1)C(=O)c1ccc(=O)[nH]c1` (configuration not stated)?
ELG1 genotoxic: -3%; KinaseGlo FLuc: 1%; NPC1 prom act: -1%; Rab9 promoter act: -5%; FLuc counter: 1%; SMN2 splice up: 2%

What do the screens show for `Cc1ccc(Cl)cc1NC(=O)CCCn1c(=O)c2cccn2c2cccnc21`?
FLuc counter: -2%

Results for Cc1ccc(-c2nnc(Nc3ccc(Br)cc3)c3ccccc23)cc1S(=O)(=O)N1CCN(C)CC1 ?
FLuc counter: -11%

How did CC(=O)Nc1cccc(NC(=O)c2ccco2)c1 do in these assays?
ELG1 genotoxic: -1%; KinaseGlo FLuc: 1%; NPC1 prom act: 0%; Rab9 promoter act: 0%; FLuc counter: -11%; SMN2 splice up: 22%

How did O=C(CCc1nc2ccccc2[nH]c1=O)N/N=C/c1ccccc1 do in these assays?
ELG1 genotoxic: 4%; KinaseGlo FLuc: -5%; NPC1 prom act: -6%; Rab9 promoter act: 3%; FLuc counter: 0%; SMN2 splice up: 11%

Results for Cc1ccc2c(Cl)c(C(=O)NCCc3ccccc3)sc2c1 ?
ELG1 genotoxic: inconclusive; KinaseGlo FLuc: -1%; NPC1 prom act: 3.5µM*; Rab9 promoter act: 2.5µM*; FLuc counter: 6µM*; SMN2 splice up: 16µM*

How did Cc1ccnc(NC(=O)c2ccc(Br)s2)c1 do in these assays?
ELG1 genotoxic: inconclusive; NPC1 prom act: 1.1µM*; Rab9 promoter act: 1.6µM*; FLuc counter: 2.7µM*

What do the screens show for `CCc1ccc(-c2cc(C(=O)Nc3c(C)n(C)n(-c4ccccc4)c3=O)c3ccccc3n2)s1`?
ELG1 genotoxic: -8%; KinaseGlo FLuc: -9%; NPC1 prom act: 1%; Rab9 promoter act: 5%; FLuc counter: 12µM*; SMN2 splice up: -10%

What do the screens show for `CC1CCCN(c2ccc(C(=O)NCc3cccs3)cn2)C1` (configuration not stated)?
ELG1 genotoxic: inconclusive; KinaseGlo FLuc: -3%; NPC1 prom act: inconclusive; Rab9 promoter act: inconclusive; FLuc counter: 19µM*; SMN2 splice up: 13µM*

How did COc1ccc(-c2cn3nc(SCC(=O)Nc4ccc(C)c(Cl)c4)ccc3n2)cc1 do in these assays?
FLuc counter: 2.7µM*

How did Clc1cccc(N2CCN(c3c4c(nc5nncn35)CCC4)CC2)c1 do in these assays?
FLuc counter: -9%; SMN2 splice up: -3%

How did O=C(CSCSCC(=O)Nc1ccc2c(c1)OCO2)Nc1ccc2c(c1)OCO2 do in these assays?
ELG1 genotoxic: -2%; KinaseGlo FLuc: -4%; NPC1 prom act: -1%; Rab9 promoter act: -4%; FLuc counter: 17µM*; SMN2 splice up: -7%

Results for O=c1ccc2cc(S(=O)(=O)NCc3ccccc3)ccc2[nH]1 ?
ELG1 genotoxic: -2%; NPC1 prom act: 0%; Rab9 promoter act: 0%; FLuc counter: 1%

Results for COc1ccccc1NS(=O)(=O)c1ccc(C)c(NS(=O)(=O)c2cc(C(=O)O)cc(C)c2C)c1 ?
ELG1 genotoxic: -1%; NPC1 prom act: -8%; Rab9 promoter act: 0%; FLuc counter: 0%

Results for O=S(=O)(Nc1nc2cc3c(cc2nc1Cl)OCCO3)c1ccccc1 ?
ELG1 genotoxic: 0%; KinaseGlo FLuc: 1%; NPC1 prom act: -1%; Rab9 promoter act: -3%; FLuc counter: inconclusive; SMN2 splice up: 5%

What do the screens show for `Cn1ccnc1SCC(=O)Nc1cccc(Br)c1`?
FLuc counter: -16%; SMN2 splice up: -1%

What do the screens show for `COc1cc(/C=N/Nc2ccc(Cl)nn2)cc(OC)c1O`?
ELG1 genotoxic: 4%; NPC1 prom act: 0%; Rab9 promoter act: 7%; FLuc counter: 13µM*

How did Cc1ccc(C(=O)COC(=O)c2ccc(Br)o2)cc1C do in these assays?
ELG1 genotoxic: 4%; KinaseGlo FLuc: 3%; NPC1 prom act: 2%; Rab9 promoter act: 16%; FLuc counter: 11µM*; SMN2 splice up: 10%

How did O=C(NCCSc1c(-c2ccc(Br)cc2)[nH]c2ccccc12)c1ccc(S(=O)(=O)N2CCOCC2)cc1 do in these assays?
FLuc counter: 0%; SMN2 splice up: -12%
